Screening results (PubChem)
VDR inhibitor: vitamin D3 receptor (human) inhibition | P11473 | AID 504847 | Potency, µM, actives largely listed as inhibitors | 0.93% of 400,000 active | VDR-SRC2-3 peptide fluorescence polarization, 2 h
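Compounds are added to VDR with labelled SRC2-3 coactivator peptide and held 2 h at room temperature. Inhibition of the VDR–peptide interaction is then read as a change in fluorescence polarization.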
GLS inhibitor: glutaminase GLS (human) inhibition | O94925 | Potency, µM (highest dose often 45.5 µM), hits mostly inhibitors | 0.21% of 410,000 active | GLS enzymatic activity, qHTS titration | AID 624170
Target sequence (O94925 whole entry, looked up): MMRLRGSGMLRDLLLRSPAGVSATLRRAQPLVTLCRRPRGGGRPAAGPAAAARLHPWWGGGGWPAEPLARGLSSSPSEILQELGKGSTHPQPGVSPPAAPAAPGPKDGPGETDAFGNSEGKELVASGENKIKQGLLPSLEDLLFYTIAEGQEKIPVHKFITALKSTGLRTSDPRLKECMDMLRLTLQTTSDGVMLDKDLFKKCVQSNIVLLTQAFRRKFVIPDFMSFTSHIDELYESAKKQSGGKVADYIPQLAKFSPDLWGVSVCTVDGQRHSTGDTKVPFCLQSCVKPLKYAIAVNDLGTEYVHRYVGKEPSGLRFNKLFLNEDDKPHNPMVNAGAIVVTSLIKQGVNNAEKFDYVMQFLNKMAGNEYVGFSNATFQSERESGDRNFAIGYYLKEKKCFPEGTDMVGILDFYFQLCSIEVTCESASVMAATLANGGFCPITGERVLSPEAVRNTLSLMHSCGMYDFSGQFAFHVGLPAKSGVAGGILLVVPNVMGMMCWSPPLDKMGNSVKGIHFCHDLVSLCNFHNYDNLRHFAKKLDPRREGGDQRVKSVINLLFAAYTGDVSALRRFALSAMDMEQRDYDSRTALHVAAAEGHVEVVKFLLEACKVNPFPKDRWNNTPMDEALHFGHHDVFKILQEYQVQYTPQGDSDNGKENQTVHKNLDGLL
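Two-point fluorescence kinetic (t0, 30 min RT) for hKGA; glutamate detected via glutamate oxidase–HRP–Amplex Red. Substrate: 1 mM L-glutamine solution; buffer 45 mM KH2PO4, pH 8.2.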
KAT2A inh: inhibitors of human GCN5L2 histone acetyltransferase. Q92830. GCN5L2 HAT assay, ThioGlo1 CoA-SH fluorescence. Potency, µM (highest dose often 58.9 µM), hits mostly inhibitors. 0.21% of 390,000 active. AID 504327
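Free CoA generated was detected with ThioGlo1 (50uM) fluorescence at Ex340nm/Em540nm, read immediately and after 20 min at room temperature. Enzyme, 20 nM in HEPES pH 7.5 buffer, saw compounds 15 min before adding 75uM H3(1-25) peptide and 70uM acetyl-CoA.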
rTrxR1 inhibitor: rat TrxR1 inhibition; recombinant rTrxR1, NADPH fluorescence consumption, selenite substrate; Potency, µM (highest dose often 114 µM), actives largely listed as inhibitors; 1% of 390,000 active; AID 588453; also: nearly all actives have a fitted effect of over 65% in size
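Rat TrxR1 (90 nM in the dispensed reagent) was pre-reduced with 400 uM NADPH for 5 min at room temperature, then incubated with compound for 15 min. After 400 uM selenite was added, NADPH fluorescence (Ex 340/Em 450 nm) was followed for 8 min.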
Sfp inh: Sfp phosphopantetheinyl transferase inhibition; Q9F4F7; Biochemical Sfp PPTase activity, qHTS; Potency, µM, most hits filed as inhibitors; 3.5% of 310,000 active;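 also: the enzyme is Sfp with the accession as filed and its product quenches rhodamine fluorescence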
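Reaction rates are the 30-min fluorescence difference (ex 525, em 598 nm) in wells containing 15 nM Sfp, 5 uM rhodamine-CoA and 12.5 uM BHQ-2-YbbR at pH 7.6 with 10 mM MgCl2.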
TrxR1 substrate: substrates of rat thioredoxin reductase 1; O89049; AID 588456; Potency, µM (top dose mostly 114 µM); purified TrxR1 substrate turnover, NADPH consumption readout; 0.01% of 390,000 active; also: nearly all actives have a fitted effect of over 50% in size
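Rat TrxR1, dispensed at 90 nM, was prereduced with 400 uM NADPH (final) for 5 min at ~22 deg C, then incubated with compound 15 min before 400 uM selenite. A first-read NADPH fluorescence drop versus no-compound background flagged substrates.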
Large screens that a line does not name were inactive; ! = a repeat was not active. Hits are enriched below; roughly 3.8% of the tested compounds scored in any of these assays. Calls follow the shape of the dose curve; as a rule, active = well fitted curve in the direction sought with a large enough effect; inconclusive = small, poorly fitted or top-dose-only effect, or another doubt; inactive = no such curve, though single readings can be large; an effect the other way counts as inactive or inconclusive.

CSc1ccccc1C(=O)Nc1ccccc1C(=O)NC(C)C	VDR inhibitor 79.4µM, GLS inhibitor 31.6µM
CCc1cccc(N(CC(=O)NCc2ccc(F)cc2)C(=O)c2csnn2)c1	none
COc1ccc(CC(=S)NCCc2ccccc2)cc1	VDR inhibitor inconclusive, Sfp inh 14µM
O=C1C(=Cc2ccco2)C(=O)c2ccccc21	rTrxR1 inhibitor inconclusive
O=C(/C=C/c1cccc([N+](=O)[O-])c1)NC(=S)Nc1cccc(NC(=O)c2ccccc2Cl)c1	none
COc1ccc(CCNC(=O)c2cc3c(=O)n4cccc(C)c4nc3n(Cc3ccncc3)c2=N)cc1	none (no result: VDR inhibitor, GLS inhibitor, rTrxR1 inhibitor, TrxR1 substrate)
COc1cccc(OC)c1NC(=O)CN1CCN(C)CC1	Sfp inh 79µM
CN(CCOc1ccccc1)CC(=O)Nc1ccc(Cl)cc1[N+](=O)[O-]	Sfp inh 50µM
C=CCn1c(SCC(=O)Nc2cccc(C)c2)nnc1-c1cnccn1	none
COC(=O)CCS(=O)(=O)c1ccc(NC(C)=O)cc1	none
CCOc1ncccc1C(=O)Nc1cc(S(=O)(=O)N(CC)CC)ccc1N1CCOCC1	VDR inhibitor 79µM (no result: Sfp inh)
CN(C)C(=O)CNc1ccn2nc(-c3cccc(OCCN4CCOCC4)c3)cc2n1	none (no result: VDR inhibitor, KAT2A inh, rTrxR1 inhibitor, Sfp inh, TrxR1 substrate)
CC(C)(C)OC(=O)N[C@@H](Cc1ccccc1)c1nnc(S(=O)(=O)Cc2cccc(F)c2)o1	VDR inhibitor 11.2µM, rTrxR1 inhibitor 0.631µM, Sfp inh 7.94µM
CCOc1cc(C(C#N)N2CCOCC2)ccc1OC (stereo not drawn)	none
CCOC(=O)c1c(NC(=O)/C=C/c2ccc(C)o2)sc(C)c1C	Sfp inh 35µM
CN(C)CCCN(C(=O)c1ccc(S(=O)(=O)N2CCOCC2)cc1)c1nc2ccc(F)cc2s1	none
O=C(/C=C/c1ccc(F)cc1)N1CCN(S(=O)(=O)/C=C/c2ccccc2)CC1	none
c1ccc2c(c1)COc1c3cc4c(cc3nn1-2)OCO4	none (no result: VDR inhibitor, KAT2A inh, rTrxR1 inhibitor, Sfp inh, TrxR1 substrate)
Cc1[nH]nc(SCC(=O)N2CCC(C)CC2)c1[N+](=O)[O-]	Sfp inh 89µM
COC(=O)CCSc1cc(NCCOC(C)=O)c([N+](=O)[O-])c2nonc12	none
NC(C(=O)O)[C@H](O)C(=O)O (stereo partly drawn)	Sfp inh 56µM (no result: GLS inhibitor, rTrxR1 inhibitor, TrxR1 substrate)
CC(C)NS(=O)(=O)c1ccc(OCC(=O)NCc2ccccc2)cc1	none
O=C(NCc1ccco1)c1ccc(S(=O)(=O)N2CCOCC2)cc1	Sfp inh 20µM
CNC(=O)/C=C1\NC(C)(C)Cc2c1ccc1ccccc21	VDR inhibitor 79.4µM, rTrxR1 inhibitor inconclusive
Cc1ccc(CNC(=O)c2cn(C3CCCC3)c(=O)c3c2c2ccccc2n3C)o1	Sfp inh 1.41µM (no result: VDR inhibitor, GLS inhibitor, KAT2A inh, rTrxR1 inhibitor, TrxR1 substrate)
CN(C)C(=O)c1ccc(-c2cc(NCc3cccs3)ncn2)cc1	none (no result: GLS inhibitor, rTrxR1 inhibitor, TrxR1 substrate)
c1ccc(-c2cc(-c3ccncc3)nc3ccc4ccccc4c23)cc1	Sfp inh 56.2µM
O=C(O)CCCC(=O)Nc1ccc(OCc2nc3ccccc3s2)cc1	VDR inhibitor inconclusive, Sfp inh 8.91µM
CCN1C(=O)/C(=C/c2cccs2)N(C)C1=S	none
C(=C\c1ccccc1)/CSc1nnc(-c2ccccc2)n1Cc1ccco1	rTrxR1 inhibitor inconclusive
Oc1c(C(c2ccc(Cl)cc2Cl)N2CCN(c3ccccc3)CC2)sc2nc(-c3ccco3)nn12 (stereo not drawn)	none (no result: Sfp inh)
O=C(c1ccc(Cl)cc1)c1oc2ccccc2c1CS(=O)c1ccccc1 (stereo not drawn)	Sfp inh 44.7µM
CNC(=O)c1cc(Cl)c(OC)c(OC)c1	Sfp inh 44.7µM
O=C(OCCN1CCOCC1)c1cccnc1	KAT2A inh 1.12µM!
COc1cccc(N/N=C/c2cccc(Br)c2O)c1	GLS inhibitor inconclusive
COc1ccc(CCNC(=O)CSc2nc3[nH]ncc3c(=O)n2-c2ccc(Br)cc2)cc1OC	VDR inhibitor inconclusive
COc1ccc(S(=O)(=O)NCC(c2ccco2)S(=O)(=O)c2cccs2)cc1C (stereo not drawn)	rTrxR1 inhibitor inconclusive (no result: Sfp inh)
O=C(CCC(=O)Nc1ccc(Cl)cc1Cl)N/N=C/c1ccc([N+](=O)[O-])o1	rTrxR1 inhibitor 11µM
